Data on 40 compounds can be found in PubChem BioAssay (NCATS).

Records with an inconclusive call do not appear. A call without a number means that no potency is given here. A number with no mark means an inactive call. Active and inactive are the calls of the source. Calls come from the whole dose curve; as a rule, active = well fitted inhibition curve with a large enough effect; inconclusive = small, poorly fitted or top-dose-only effect; inactive = no such curve, though single readings can be large or run the other way. Peptide text beside a SMILES is read from it.
Potency is the fitted concentration of half-maximal effect.

This experiment is described as follows: qHTS to identify inhibitors of the type 1 interferon - major histocompatibility complex class I in skeletal muscle: primary screen against the NCATS Mechanism Interrogation Plate v5.0 (MIPE) Libary (AID 1347411). Note: nearly all actives have a fitted effect of over 65% in size. The following applies: iHSKM cells + IFN-b, HiBiT-tagged MHC-I luminescence, 24 h; series mostly up to 45.8 µM. The text has this:
Assay Submitter (PI): Travis B. Kinder Ph.D. & James Inglese Ph.D.
Assay Development and Screening Technology Laboratory (ADST)
National Center for Advancing Translational Sciences (NCATS), Rockville, MD
National Institute of Health (NIH), Bethesda, Maryland
Idiopathic inflammatory myopathies, collectively referred to as myositis, are a group of rare autoimmune diseases characterized by skeletal muscle inflammation, weakness, and usually accompanied by systemic pathologies of the skin, lungs, or vasculature. Current immunosuppressive therapies and glucocorticoids are often not curative and are accompanied by harsh side effects, especially in children with juvenile myositis. We initiated a drug repurposing and development program to identify more targeted, less toxic therapeutics to treat myositis. Although its cause is not known, muscle from a subset of patients have an abundance of the inflammatory type 1 interferon (IFN) and a down-stream product major histocompatibility complex class I (MHC class I), which are both thought to contribute to damage and weakness. We conducted quantitative high throughput screening on 6,576 compounds (4,679 unique) through a series of cell-based assays to identify those that inhibit the IFN-stimulated expression of MHC class I in muscle precursor cells (myoblasts). The compound identification and evaluation strategy utilized a primary screen with reporter-tagged MHC class I in genome-engineered myoblasts, ATP content counter screen for viability, HLA-ABC immunofluorescence secondary screen, and HLA-B RT-qPCR tertiary screen.
The primary screen utilized CRISPR/Cas9 genome-engineering of immortalized human myoblasts, C25cl48, where a pro-luminescent reporter HiBit was fused to the C-terminus of endogenous MHC class I allele HLA-B*08:01 (HLA-B HiBit myoblasts). HiBit is an 11 amino acid fragment of NanoLuc luminescent reporter (Promega Corporation), and when complexed to the larger LgBit fragment, the reconstituted enzyme produces light in the presence of furimazine substrate (Schwinn et al., 2018). Briefly, HLA-B HiBit myoblasts were plated into 1536-well plates, treated with 4.0 ng/ml human IFN-beta and 2,480 compounds from the NCATS Mechanism Interrogation Plate v5.0 (MIPE5.0) in an 11-point, 1:3 titration with a high final concentration of 46 uM. After 24 hrs of treatment, cells were assayed by Nano-Glo HiBiT Lytic Detection System (Promega) and luminescence measured by a ViewLux 1430 Ultra HTS (Perkin Elmer).
Schwinn MK, Machleidt T, Zimmerman K, Eggers CT, Dixon AS, Hurst R, Hall MP, Encell LP, Binkowski BF, Wood K V. 2018. CRISPR-Mediated Tagging of Endogenous Proteins with a Luminescent Peptide. ACS Chem Biol 13:467-474. doi:10.1021/acschembio.7b00549
PROTOCOL TABLE (as described by Inglese et al., 2007)
SEQUENCE No. (e.g., 1, 2, 3, etc.); […] (e.g., Cells, Incubation, Reagent, etc.); VALUE; DESCRIPTION
1a; Cells; 5 uL; Use a Multidrop Combi (Thermo Scientific) to seed 300 cells/well into 24 Greiner 1536 well white/solid bottom, high base, TC plates in 5 ul/well of iHSKM growth medium (GM) without dexamethasone into columns 1+2. Add metal lids with gas-exchange holes
1b; Cells; 5 uL; Use a Multidrop Combi (Thermo Scientific) to seed 300 cells/well into 24 Greiner 1536 well white/solid bottom, high base, TC plates in 5 ul/well of iHSKM GM without dexamethasone + 4 ng/ml IFN-b into columns 3 - 48. Add metal lids with gas-exchange holes
2; Incubate; 1 hr; Incubate at 37 C, 5% CO2, 95% RH
3; Compounds; 23 nl; Use Pin Tool (Wako) to transfer DMSO control, ruxolitinib IFN-b inhibitor control [High Concentration = 80 uM final, 16-pt, 1:2 in duplicate], and library compounds in DMSO
4; Incubate; 24 hrs; Incubate at 37 C, 5% CO2, 95% RH
5; Dispense; 2.5 ul; Use BioRAPTR FRD (Beckman Coulter) to add HiBit lytic reagent
6; Incubate; 10 min; Incubate in the dark at ambient temperature for lysis
7; Detector; 5 sec; Measure luminescence with ViewLux 1430 Ultra HTS (Perkin Elmer). […]
Background: In qHTS, concentration-response curves come from the screen itself.
As to `CC(C)Oc1ccc2c(=O)c(-c3ccccc3)coc2c1`, the Potency entry was “inactive”.
Take `N=C(N)c1ccc2cc(OC(=O)c3ccc(N=C(N)N)cc3)ccc2c1`: the Potency result is “inactive”.
Same read-out and setting: in the case of `O=C(O)c1cn(-c2ccc(F)cc2)c2cc(N3CCNCC3)c(F)cc2c1=O` it was “inactive”; in that of `O=c1c(O)c(-c2ccc(O)cc2O)oc2cc(O)cc(O)c12`, “inactive”.
Still for that read-out and setting: to `C[Se]CCC(N)C(=O)O` (stereo not given) belongs “inactive”.
On the same count and under the same terms, to `COCCCN1CCC(NC(=O)c2cc(Cl)c(N)c3c2OCC3)CC1` belongs “inactive”; to `Cc1cccc(-c2[nH]ncc2-c2ccc3ncccc3n2)n1`, “inactive”.
With `CC(C)(S)[C@@H](N)C(=O)O`, the activity change, negative = inhibition was -26.4% [at 5.1 µM].
Take `Clc1ccc(C(Cn2ccnc2)OCc2c(Cl)cccc2Cl)c(Cl)c1` (stereo not given): the Potency entry was “inactive”.
Same read-out and setting: to `Cc1cc(Cl)ccc1OCCCC(=O)NO` belongs “inactive”.
On the same count and under the same terms, to `O=C(O)c1cccc(-c2noc(-c3ccccc3F)n2)c1` belongs “inactive”.
On the same count and under the same terms, in the case of `Nc1nc(N)c(N=O)c(OCC2CCCCC2)n1` it was “inactive”; in that of `Clc1ccc2c(N3CCN(CCCN4CCN(c5ccnc6cc(Cl)ccc56)CC4)CC3)ccnc2c1`, “inactive”.
Consider `Cc1ccc(C)c(OCCCC(C)(C)C(=O)O)c1`, for which the Potency entry was “inactive”.
Still for that read-out and setting: in the case of `Nc1ncn([C@H]2C[C@H](O)[C@@H](CO)O2)c(=O)n1` it was “inactive”.
On the same count and under the same terms, to `Oc1ccc(OCc2ccccc2)cc1` belongs “inactive”; to `Cc1nc(-c2ccc(OCC(C)C)c(C#N)c2)sc1C(=O)O`, “inactive”.
On the same count and under the same terms, in the case of `Cc1ncc([N+](=O)[O-])n1CC(C)O` (stereo not given) it was “inactive”; in that of `Oc1ccc(-c2nc(-c3ccc(F)cc3)c(-c3ccncc3)[nH]2)cc1`, “inactive”; in that of `Cc1ccc(S(=O)(=O)NC(=O)NN2CC3CCCC3C2)cc1` (stereo not given), “inactive”.
For the compound `COc1cc2c(cc1OC)C1CC(=O)C(CC(C)C)CN1CC2` (stereo not given), the Potency entry was “inactive”.
Turning to `COC(=O)[C@H](Cc1ccccc1)NC(=O)[C@@H](N)CC(=O)O` (H-Asp-Phe-OMe), the Potency result was “inactive”.
Still for that read-out and setting: in the case of `COc1cc(Nc2c(C#N)cnc3cc(OCCCN4CCN(C)CC4)c(OC)cc23)c(Cl)cc1Cl` it was 7.39 µM (active); in that of `CCCCCCCCCCCCCCCCCCCCCCO`, “inactive”; in that of `CC(C)[C@H](N)C(=O)OCCOCn1cnc2c(=O)[nH]c(N)nc21`, “inactive”.
On the same count and under the same terms, to `CCC(C)(Oc1ccc(C2(c3ccc(OC(C)(CC)C(=O)O)cc3)CCCCC2)cc1)C(=O)O` (stereo not given) belongs “inactive”; to `COc1cc2c(N3CCN(C(=O)Nc4ccc(OC(C)C)cc4)CC3)ncnc2cc1OCCCN1CCCCC1`, “inactive”; to `CCOC(=O)c1c(C)n(C)c2ccc(O)cc12`, “inactive”.
Turning to `O=C1c2c(O)cc(O)cc2OC(c2ccc(O)c(O)c2)C1O` (stereo not given), the Potency result is “inactive”.
On the same count and under the same terms, in the case of `CCCS(=O)c1ccc2nc(NC(=O)OC)[nH]c2c1` (stereo not given) it was “inactive”; in that of `CC(C)C[C@H](NC(=O)[C@H](Cc1ccccc1)NC(=O)c1cnccn1)B(O)O`, 0.0415 µM (active); in that of `CN(C)C(=O)[C@H](O)[C@H](Cc1ccccc1)NC(=O)c1cc2cc(Cl)ccc2[nH]1`, “inactive”.
On the same count and under the same terms, in the case of `CC1(C)CCC(C)(C)c2cc(NC(=O)c3ccc(C(=O)O)cc3)ccc21` it was “inactive”; in that of `COc1ccc2cc([C@H](C)C(=O)O)ccc2c1`, “inactive”.
The same measure, in the same setting: in the case of `CC(S)C(=O)NCC(=O)O` (stereo not given) it was “inactive”; in that of `O=c1cc(N2CCOCC2)oc2c(-c3ccccc3)cccc12`, “inactive”; in that of `CS(=O)(=O)OCCCCOS(C)(=O)=O`, “inactive”.
In the case of `N[C@@H](Cc1cc(I)c(Oc2cc(I)c(O)c(I)c2)c(I)c1)C(=O)O`, the Potency result was “inactive”.
Same read-out and setting: in the case of `CC(=O)N1CCN(c2ccc(OC[C@H]3CO[C@](Cn4ccnc4)(c4ccc(Cl)cc4Cl)O3)cc2)CC1` it was “inactive”.
Still for that read-out and setting: to `Clc1ccc(C(Cn2ccnc2)OCc2ccsc2Cl)c(Cl)c1` (stereo not given) belongs “inactive”.
